The list is not random: actives were taken first. Their share in the collection is about 9.4%.
Rab9 prom act: activators of Rab9 promoter. Huh7 Rab9 promoter-luciferase reporter, luminescence, 24 h. Potency, µM (doses to about 9.22 µM), for the others: top-dose activation, negative = inhibition, usual class: activators. 320,000 compounds, 2.8% hits; also: % of control where 0% means no effect; nearly all actives have a fitted effect of over 60% in size
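Promoter activation is measured as luciferase luminescence in Huh7 cells stably transfected with a Rab9 promoter–luciferase construct, following 24 h compound exposure at 37 °C and 10 min reagent incubation at ambient temperature.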
FLuc modulator: counter-screen for miR-21 project: firefly luciferase inhibitors or activators | P08659 | purified FLuc, Km substrates, luminescence inhibition | Potency, µM (highest dose often 57.5 µM), without a hit: at the top dose activity change, negative = inhibition, most hits filed as inhibitors | 360,000 compounds, 6.9% hits;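 also: plate controls were vehicle for no effect and reference inhibitor for full effect; nearly all actives have a fitted effect of over 55% in size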
Target sequence (P08659 whole entry, looked up): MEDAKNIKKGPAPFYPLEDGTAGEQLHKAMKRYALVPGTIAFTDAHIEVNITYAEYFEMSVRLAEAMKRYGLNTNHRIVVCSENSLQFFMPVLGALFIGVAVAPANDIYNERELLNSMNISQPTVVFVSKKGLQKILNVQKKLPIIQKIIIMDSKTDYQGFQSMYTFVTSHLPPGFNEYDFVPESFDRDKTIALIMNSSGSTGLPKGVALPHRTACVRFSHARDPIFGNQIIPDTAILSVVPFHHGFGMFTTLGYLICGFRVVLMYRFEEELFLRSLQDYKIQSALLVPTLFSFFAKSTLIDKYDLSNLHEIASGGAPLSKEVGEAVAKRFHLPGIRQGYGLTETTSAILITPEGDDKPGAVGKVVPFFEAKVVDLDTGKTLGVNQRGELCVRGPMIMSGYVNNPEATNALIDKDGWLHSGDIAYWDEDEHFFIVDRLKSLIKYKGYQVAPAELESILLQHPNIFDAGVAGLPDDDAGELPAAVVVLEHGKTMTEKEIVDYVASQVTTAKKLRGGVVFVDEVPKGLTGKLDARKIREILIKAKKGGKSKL
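Biochemical qHTS of compounds, final roughly 60 µM downward over six points, against 10 nM purified firefly luciferase using Km concentrations of substrates (10 uM D-luciferin, 10 uM ATP) in Tris acetate pH 7.5 buffer; luminescence output.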
SMN2 splice enh: SMN2 splice variant enhancement; HEK293 SMN2-luciferase splicing reporter, luminescence, 30-36 h; AID 1458; Potency, µM (titrated, usually from 46.1 µM), for inactives: at the top dose activity change, positive = activation, hits mostly activators; 210,000 compounds, 2.8% hits; also: % of control where 0% means no effect; nearly all actives have a fitted effect of over 55% in size
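qHTS luciferase splicing reporter: luminescence rises when SMN2 exon 7 is included in transfected HEK293 cells. Compound exposure lasted 30-36 h at 37C, with 4.5 mM final sodium butyrate as control, followed by a ONE-Glo read.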
ELG1 genotox: genotoxicity induction in ELG1-luciferase HEK293T cells; HEK293T ELG1-luciferase reporter, luminescence, 16 h; Potency, µM (highest dose often 46 µM), for inactives: at the highest dose activity change, positive = activation, hits mostly activators; AID 504466; 330,000 compounds, 1.3% hits; also: % of control where 0% means no effect; nearly all actives have a fitted effect of over 60% in size
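Genotoxicity was scored as increased ELG1-luciferase reporter signal, measured by ONE-Glo luminescence (30 min, room temperature). Compound or vehicle exposure of the HEK293T reporter cells lasted 16 hr at 37°C.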
NPC1 prom act: NPC1 promoter activation; Huh7 NPC1 promoter luciferase reporter, 24 h; 320,000 compounds, 2.4% hits; Potency, µM (top dose mostly 9.22 µM), for inactives: at the highest dose activation, actives largely listed as activators; also: % of control where 0% means no effect; nearly all actives have a fitted effect of over 60% in size
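Luminescence from an NPC1 promoter-driven luciferase reporter in stably transfected Huh7 cells was measured after 24 h compound treatment at 37 °C, followed by 10 min ambient incubation with luciferase detection reagent.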
ELG1 repair inh: inhibitors of ELG1-dependent DNA repair in HEK293T cells; HEK293T ELG1-luciferase reporter, luminescence, 16 h; DNA damage induced by 5-fluorouridine; Potency, µM (series often up to 46.1 µM), inactives show at the highest dose activity change, negative = inhibition, most hits filed as inhibitors; 330,000 compounds, 2.3% hits; also: % is scaled to controls: 0 for no effect and ±100 for the full control effect; nearly all actives have a fitted effect of over 55% in size
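Step one: seed 2,000 cells per well. Step two: pin-transfer compound or DMSO alongside 5-fluorouridine. Step three: incubate 16 hr, 37 °C, 5% CO2. Step four: add ONE-Glo, wait 30 min, read luminescence.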
* = called active by the depositor; ? = inconclusive; · = no result given; [ ] = remark or other dose. Calls follow the shape of the dose curve; as a rule, active = well fitted curve in the direction sought with a large enough effect; inconclusive = small, poorly fitted or top-dose-only effect, or another doubt; inactive = no such curve, though single readings can be large; an effect the other way counts as inactive or inconclusive. Potency is read from the fitted curve at half-maximal effect.

SMILES	Rab9 prom act	FLuc modulator	SMN2 splice enh	ELG1 genotox	NPC1 prom act	ELG1 repair inh
CCOc1ccc(OCc2ccc(C(=O)NCc3cccnc3)o2)cc1	20%	-8%	-32%	1%	20%	19%
CCCCn1c(NCc2ccc(N(C)C)cc2)nc2ccccc21	9%	?	-12%	-3%	3%	-25%
O=C(NCCc1ccccc1Cl)c1ccc(Cn2c(=O)c3cccn3c3cccnc32)cc1	·	-2%	·	·	·	·
COc1ccccc1Nc1nc(-c2c(C)[nH]c3ccccc23)cs1	16%	11µM*	14µM*	11%	15%	?
COC(=O)c1c(-c2ccncc2)csc1NC(=O)c1ccoc1C	2µM*	8.5µM*	11µM*	?	2.8µM*	?
O=C(CCl)Oc1ccc2occ(C(=O)c3cccs3)c2c1	?	24µM*	-1%	12µM*	28%	?
CCOC(=O)c1nn(-c2ccc3c(c2)CCN3C(C)=O)cc1O	2.2µM*	3.8µM*	10µM*	1.6µM*	1.6µM*	?
O=C(N/N=C/c1ccc([N+](=O)[O-])o1)c1ccc2c(c1)OCO2	13%	?	·	-4%	-11%	-4%
Cc1ccc2nc(Nc3ncc4c(n3)CCCC4=O)nc(C)c2c1	5%	-1%	6%	0%	-2%	0%
Cc1nc2cc(-c3cccc(F)c3)nn2c(C)c1CCC(=O)Nc1ccccc1C(N)=O	·	?	1%	·	·	·
COc1ccc(Cl)cc1NC(=O)Nc1cc(C)on1	0.5µM*	6µM*	·	1.3µM*	1.4µM*	?
Cc1cccc(Nc2cc(C)c3c(O)cccc3n2)c1C	14%	17µM*	-4%	0%	14%	-10%
Cc1nc2cc(NC(=O)Nc3nccs3)ccc2n1C	1.4µM*	4.3µM*	14µM*	2.6µM*	1.4µM*	?
COc1ccc(-c2n[nH]c(C)c2-c2ccc(Cl)cc2)c(O)c1OC	-5%	2%	18%	-34%	-3%	12µM*
Cc1cccc(NC(=O)c2snc3c(=O)[nH]cnc23)c1	3%	0%	-11%	-2%	-2%	-2%
COc1cccc(-n2c(=O)c3c(C)c(C)sc3n(CC(=O)Nc3ccccc3OC)c2=O)c1	·	-1%	-6%	·	·	·
CC(=O)c1cccc(NC(=O)Nc2cnn(Cc3ccc(Cl)cc3Cl)c2)c1	-1%	-13%	5%	-4%	-1%	26µM*
CCCCN(C(=O)Cc1cccs1)c1nnc(-c2cccnc2)s1	28%	19µM*	20µM*	16%	?	?
COc1cccc(NC(=O)CN(C)C(=O)CNC(=O)c2sc3ccccc3c2Cl)c1	25%	4.8µM*	·	13%	19%	29%
COc1ccc(S(=O)(=O)CCC(=O)NC2CCCCC2)cc1	-1%	0%	22%	3%	-1%	10%
CCOc1ccc(C(=O)Nc2ccc3[nH]ncc3c2)cc1	1.4µM*	1.3µM*	·	13%	1.3µM*	?
Cc1ccnc(NC(=O)COc2ccc(Cl)cc2)n1	21%	24µM*	·	?	19%	?
Cc1ccc(/C=C/C(=O)Nc2ccccc2C(N)=O)cc1	1.4µM*	0.85µM*	3.5µM*	?	2.8µM*	?
O=C(c1ccc(F)cc1F)N1CCCN(c2nc(-c3ccccc3)ns2)CC1	0%	3%	·	-4%	0%	4%
COc1ccc(OC)c(NC(=O)c2nnn(CC(=O)Nc3ccc(C(C)C)cc3)c2N)c1	·	-11%	·	·	·	·
SMILES	Rab9 prom act	FLuc modulator	SMN2 splice enh	ELG1 genotox	NPC1 prom act	ELG1 repair inh
COc1cccc(-c2noc(C3CCCN(C(=O)c4ccc(F)cc4F)C3)n2)c1 (centres undefined)	0%	-5%	·	-2%	1%	15%
COc1ccc(-c2csc(NC(=O)C3CCCO3)n2)cc1 (centres undefined)	4µM*	21µM*	3%	?	?	17%
C=C(C)COc1ccc(-c2n[nH]c(C)c2Oc2ccccc2OC)c(O)c1	2%	-10%	·	-6%	1%	?
O=C(Nc1ccc(Cl)cc1)C1=Cc2cc(Cl)ccc2OC1	0%	-4%[2.3 µM]	27%	-5%	2%	-13%
O=C(Nc1ccccn1)c1sc2cc([N+](=O)[O-])ccc2c1Cl	1.3µM*	?	·	13%	?	?
COc1ccc(-c2noc(-c3ccccc3C(=O)NCc3ccco3)n2)cc1OC	-3%	19µM*	-10%	-19%	9%	8.2µM*
COc1ccc(N2C(=O)CS(=O)(=O)C23C(=O)N(Cc2ccc(F)cc2)c2ccc(C)cc23)cc1 (centres undefined)	·	3%	·	·	·	·
COc1ccc(NC(=O)c2ccc(-n3nc(C)cc3C)cc2)cc1OC	18%	15µM*	-21%	0%	-2%	?
CCN(Cc1nc(-c2ccc(OC)cc2)oc1C)S(=O)(=O)c1ccc(Cl)cc1	·	1%	·	·	·	·
CN(C)C(CNC(=O)c1cc2ccccc2oc1=O)c1ccccc1 (centres undefined)	?	15µM*	·	?	3.5µM*	?
OC[C@H](S)CS	·	·	-2%[9.22 µM]	·	·	·
O=C(NCC1COc2ccccc2O1)c1cc2ccccc2o1 (centres undefined)	6%	13µM*	23%	16%	8%	?
CCN(CC)S(=O)(=O)c1ccc(C(=O)OCC(=O)c2ccc3c(c2)NC(=O)CO3)cc1	0%	2%	-3%	0%	-12%	1%
N#Cc1c(Oc2ccc3ccccc3c2)sc(C(=O)c2ccccc2)c1N	0%	3%	-65%	-7%	-8%	12µM*
O=C(Nc1ccccc1)n1cc(-c2ccccn2)c(N2CCOCC2)n1	4%	-12%	20%	-2%	0%	-5%
COc1ccc(Cc2[nH]n3c(=O)cc(C(C)C)nc3c2-c2ccccc2)cc1	-42%	-7%	-79%	-7%	-20%	8.2µM*
O=C(COc1ccccc1)Nc1cccc(-c2nc3cc4ccccc4cc3[nH]2)c1	0.79µM*	0.54µM*	1.8µM*	?	0.63µM*	?
COC(=O)c1ccccc1NC(=O)CN1CCC(n2nnc3cc(C(F)(F)F)ccc32)CC1	8%	9%	-11%	2%	1%	?
Cc1cccc(Oc2ccc(NC(=O)c3ccccc3C(=O)O)cc2)c1	-5%	21µM*	·	5%	2%	27%
O=C(N/N=C/c1cn(-c2cccs2)nc1-c1ccccc1)c1ccc(O)cc1	4%	4.3µM*	?	-19%	7%	?
O=C(Nc1cccc([N+](=O)[O-])c1)c1ccc2ccccc2c1O	?	0.67µM*	·	15%	?	?

Compound activity deposited in PubChem by National Center for Advancing Translational Sciences (NCATS).
